The entries come from a sample that favours hits as a whole.
Sfp PPTase inh: Sfp phosphopantetheinyl transferase inhibition; Q9F4F7; Biochemical Sfp PPTase activity, qHTS; Potency, µM, actives largely listed as inhibitors; 3.5% of 310,000 active;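 also: the enzyme is Sfp with the accession as filed and its product quenches rhodamine fluorescence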
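Fluorescence-quenching assay with 15 nM Sfp, 5 uM rhodamine-CoA and 12.5 uM BHQ-2-labelled ybbR peptide in pH 7.6 Hepes/MgCl2 buffer. Enzyme was pre-incubated with compound for 15 min at room temperature. Rate was taken from the 30-min fluorescence change (525/598 nm).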
GRP78 ERSR act: ER stress response induction in glioma. 0.02% of 420,000 active. U87-MG GRP78 promoter luciferase reporter, 16 h. Potency, µM, usual class: activators; also: series mostly up to about 76 µM; nearly all actives have a fitted effect of over 35% in size
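Stably transfected U87-MG human glioma cells carrying a GRP78-based luminescent sensor were seeded at 1000 cells/well, pin-dosed with compounds and incubated 16 h. Luciferase reagent was then added, and end-point luminescence was read after 10 min at room temperature.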
G9a block: inhibitors of human histone lysine methyltransferase G9a; 8.8% of 350,000 active; G9a H3K9 monomethylation, AlphaScreen, 2 h; Potency, µM (titrated, usually from 102 µM), usual class: inhibitors; also: nearly all actives have a fitted effect of over 75% in size
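Signal arises when biotinylated H3K9 peptide, once monomethylated, bridges streptavidin donor and antibody-captured acceptor beads. Enzyme at 20 nM was preincubated 15 min with test compounds; peptide 500 nM and SAM 20 uM then reacted for 2 h.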
VDR inhibitor: blocks the human vitamin D receptor | P11473 | VDR-SRC2-3 peptide fluorescence polarization, 2 h | Potency, µM, usual class: inhibitors | 0.93% of 400,000 active
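Reagent solutions, kept cold and dark, are dispensed first; compounds are then pinned in at 23 nl, plates briefly spun, and incubated 2 h at ambient temperature. Inhibition of VDR–SRC2-3 peptide binding is read by fluorescence polarization.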
ALOX12 inh: inhibitors of human 12S-lipoxygenase ALOX12; 1.1% of 580,000 active; P18054; purified 12hLO, xylenol orange hydroperoxide absorbance; Potency, µM (highest dose often 108 µM), most hits filed as inhibitors
Target sequence (P18054 whole entry, looked up): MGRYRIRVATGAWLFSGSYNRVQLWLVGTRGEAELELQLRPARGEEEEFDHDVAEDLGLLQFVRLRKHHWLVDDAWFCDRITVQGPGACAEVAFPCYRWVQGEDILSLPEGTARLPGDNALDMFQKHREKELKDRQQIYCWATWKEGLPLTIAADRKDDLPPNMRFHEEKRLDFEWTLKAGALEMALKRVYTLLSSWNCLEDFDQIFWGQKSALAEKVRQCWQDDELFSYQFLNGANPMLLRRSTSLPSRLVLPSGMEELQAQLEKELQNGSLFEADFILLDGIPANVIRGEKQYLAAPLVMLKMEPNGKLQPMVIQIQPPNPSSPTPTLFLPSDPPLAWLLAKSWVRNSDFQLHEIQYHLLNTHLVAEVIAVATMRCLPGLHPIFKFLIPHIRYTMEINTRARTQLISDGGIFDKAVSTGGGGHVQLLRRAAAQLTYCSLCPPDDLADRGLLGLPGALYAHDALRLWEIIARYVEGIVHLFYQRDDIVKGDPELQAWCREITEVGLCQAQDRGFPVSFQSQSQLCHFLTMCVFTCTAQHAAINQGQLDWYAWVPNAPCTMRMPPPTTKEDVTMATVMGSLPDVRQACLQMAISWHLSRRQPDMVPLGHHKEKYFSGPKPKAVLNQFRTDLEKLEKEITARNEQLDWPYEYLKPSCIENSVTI
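Hydroperoxide product was detected by ferrous iron/xylenol orange as the 573 to 405 nm absorbance ratio. Arachidonic acid at 40 uM (final) was turned over for 30 min at room temperature by 150 nM human 12hLO, pH 7.0 Hepes buffer, after 15 min compound preincubation.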
Hits are given with their value; n = inactive; u = inconclusive; x = no result given; ! = not active in a repeat; [ ] = dose if it differs, or a comment. Calls follow the shape of the dose curve; as a rule, active = well fitted curve in the direction sought with a large enough effect; inconclusive = small, poorly fitted or top-dose-only effect, or another doubt; inactive = no such curve, though single readings can be large; an effect the other way counts as inactive or inconclusive.

SMILES	Sfp PPTase inh	GRP78 ERSR act	G9a block	VDR inhibitor	ALOX12 inh
CCOC(=O)Nc1ccc2c(c1)N(C(=O)CCN1CCN(CCO)CC1)c1ccccc1S2	x	n	x	n	n
COc1ccc(/C=N/n2cnc3c(sc(=S)n3-c3ccccc3)c2=O)cc1	n	n	n	n	n
Fc1ccc(C2=CC(c3ccc(F)cc3)n3c(nc4ccccc43)N2)cc1 (stereo unspecified)	x	n	18µM	n	n
Fc1ccc(Nc2ncc(-c3cccnc3)c3c2OCC3)cc1	x	x	x	x	n
CCOc1ccc(S(=O)(=O)Nc2cccc(C(=O)N3CC(C)OC(C)C3)c2)cc1 (stereo unspecified)	x	n	n	n	n
O/N=C/c1cc[n+](C/C=C\c2ccccc2)cc1	x	x	x	x	n
O=C(O)c1ccc(COc2ccc(F)c(Cl)c2)o1	x	x	x	x	n
CCOC(=O)N/N=C(C)/C=C/c1ccco1	n	n	11µM	n	n
O=C(NCc1ccco1)c1ccc2c(=O)n(Cc3ccco3)c(SCC(=O)N3CCCC3)nc2c1	40µM	n	79µM	n	n
CC[n+]1c(S(=O)(=O)[O-])ccc2ccc(C)cc21	n	n	n	n	n
FC(F)(F)c1ccccc1/C=N/n1c(C2CCCCC2)n[nH]c1=S	u	n	8.91µM	n	u
CCOC(=O)c1cc(S(=O)(=O)N(C)CC(=O)Nc2ccc(F)c(Cl)c2)cn1C	x	x	x	x	n
O=C(COc1cccc(F)c1)Nc1nc(-c2ccccn2)cs1	x	n	x	x	u
CCN(CC)S(=O)(=O)c1ccc(NC(=O)CN(c2ccc(F)c(Cl)c2)S(C)(=O)=O)cc1	x	x	x	x	n
Cn1c(-c2ccc3c(c2)OCO3)cnc1NCc1ccc(Cl)cc1	u	n	u	n	u
Cc1sc2nc(CSCC(=O)Nc3c(F)cccc3F)[nH]c(=O)c2c1C	x	n	n[2.33 µM]	n	n
O=C(Cn1cc(S(=O)(=O)Cc2ccccc2F)c2ccccc21)N1CCOCC1	n	n	22µM	n	n
Cc1ccc(S(=O)(=O)c2ccccc2)cc1S	45µM	x	3.5µM	x	x
COCC1CN(C)CC12CCN(C(=O)c1cc3ccccc3[nH]1)CC2 (stereo unspecified)	x	x	x	x	n
CSc1nc2c(c(=O)[nH]c(=O)n2C)n1Cc1ccccc1Cl	n	n	x	n	n
CCOC(=O)C1CCCN(CCCc2ccccc2)C1 (stereo unspecified)	n	n	n	n	n
C[C@H](NC(=O)C1CC(=O)N(c2ccc(F)cc2)C1)C(=O)N[C@@H](Cc1ccccc1)C(=O)O (stereo partly specified)	x	x	x	x	n
CCOC(=O)c1c(NC(=O)COC(=O)c2ccc(O)cc2)sc(C(=O)NC)c1C	x	n	x	n	n
Cc1ccc(S(=O)(=O)CCc2ccccc2Cl)cc1C	x	x	x	x	n
CC(=O)Nc1ccc(C)c(NC(=S)Nc2ccc(F)cc2)c1	n	n	x	n	u
SMILES	Sfp PPTase inh	GRP78 ERSR act	G9a block	VDR inhibitor	ALOX12 inh
CN1N=C2c3ccccc3CCCC2C1c1ccc(F)cc1 (stereo unspecified)	n	n	79µM	n	40µM
CCOC(=O)C1CCN(C(=O)Cc2ccc(N(Cc3ccccc3)C(=O)c3ccco3)cc2)CC1	x	x	x	x	n
Cc1ccccc1NC(=O)C(C#N)=C1CCC(C(C)(C)C)CC1 (stereo unspecified)	x	x	x	x	n
COC(=O)c1ccc(CSc2nc(C(F)(F)F)c3c(c2C#N)CCC3)o1	56µM	n	n[0.0925 µM]	n	n
NC(=O)C1CCN(CC(=O)Nc2ccc(S(=O)(=O)N3CCOCC3)cc2)CC1	n	n	n	n	n
COc1cc(/C=N/N(C)C)ccc1OC(=O)c1ccco1	n	n	28µM	n	n
COc1ccc(OC)c(S(=O)(=O)Nc2ccc(-c3ccc(N4CCC(C)CC4)nn3)cc2)c1	x	x	x	x	8.9µM
O=[N+]([O-])c1cccc(-c2n[nH]c(=S)n2Cc2ccccc2)c1	n	n	1.8µM	n	u
COc1ccc([C@H]2N[C@]3(CCCN(Cc4cccn4C)C3=O)[C@H]3C(=O)N(C)C(=O)[C@@H]23)cc1	x	n	x	x	11µM
CCOC(=O)c1c(NC(=O)CSc2nnnn2-c2ccccc2)sc2c1CC(C)(C)NC2(C)C	n	n	x	n	x
Cc1cc(C)c2cc3c(N)c(C(=O)N4CCc5ccccc5C4)sc3nc2c1	n	n	10µM	n	n
O=C1c2ccc(O)c(O)c2C(=O)c2c(O)ccc(O)c21	n	n	u	u	x
FC(F)(F)c1ccccc1NC(=S)N1CCCC1	u	n	n	n	u
CCC(=O)Nc1ccc(-c2nnc(SCC(=O)Nc3nccs3)n2C)cc1	n	n	40µM	n	n
CCc1ccc(CNC(=O)c2cc3ccccn3n2)cc1	x	n	n	n	n
COc1ccc(S(=O)(=O)N[C@@H](CSCc2ccccc2)C(=O)O)cc1	n	n	50.1µM	n	u
COc1cccc(NC(=O)CN(C)C(=O)c2cc(-c3ccc(F)cc3)nc3ccccc23)c1	x	n	n	n	n
CCc1ccc(NC(=O)COC(=O)C2CC(=O)N(c3ccc(Br)cc3)C2)cc1 (stereo unspecified)	x	x	x	x	n
O=C(C(Sc1nnc(-c2ccncc2)n1-c1ccc(Cl)cc1)c1ccccc1)N1CCCC1 (stereo unspecified)	x	x	x	x	n
CCOC(=O)CSC1=C(C#N)C(c2ccc(Cl)cc2)C(C(=O)OC)C(=O)N1 (stereo unspecified)	u	n	u	n	u
CN(C(=O)CSc1nc2ccccc2s1)c1c(N)n(Cc2ccccc2)c(=O)[nH]c1=O	n	n	25.1µM	n	n
Cn1c(=O)c2c(-c3ccccc3)n(Cc3cccnc3)cc2n(C)c1=O	n	n	10µM	n	n
CC(Sc1ncc(C(F)(F)F)cc1Cl)C(=O)Nc1ccccc1F (stereo unspecified)	x	x	x	x	n
C/C=C/c1ccc(OCCOc2cc(C=O)ccc2OC)c(OC)c1	n	n	n	n	u
COc1cc(C)cc2oc(=O)c(CC(=O)NCCc3ccc(S(N)(=O)=O)cc3)c(C)c12	x	x	x	x	n
SMILES	Sfp PPTase inh	GRP78 ERSR act	G9a block	VDR inhibitor	ALOX12 inh
O=S(=O)(c1ccc(F)cc1)c1nc(-c2ccco2)oc1Nc1ccc(F)cc1	n	n	50.1µM	n	u
CC(C)n1c(C(O)c2ccc3c(c2)OCO3)nc2ccccc21 (stereo unspecified)	n	n	71µM	n	n
CCc1ccc2oc(C(=O)Nc3ccc(C)cc3)cc(=O)c2c1	x	x	x	x	n
CCN(CC)CCC#CC(O)(c1ccccc1)c1ccccc1	n	n	n	n	u
Clc1ccccc1-c1cncnc1NCCN1CCOCC1	n	u	n[0.501 µM]	n	u
COc1ccc2nc(N3CCCCC3)c(C#N)cc2c1	79.4µM	n	n	n	n
O=C(O)CNC(=O)CC(F)(F)F	x	x	x	x	n
CCn1cc(-c2ccc(C)cc2)cc1C(=O)NC(C)c1ccccn1 (stereo unspecified)	x	x	x	x	n
Cc1ccc(C(=O)Oc2oc(-c3ccco3)nc2C=Nc2ccccc2)cc1	44.7µM	x	28.2µM	x	x
CCOC(=O)c1c[nH]c2c(C)ccc(Cl)c2c1=O	n	n	n	79µM	n
COc1ccc(C)cc1Nc1n[n+](C)c(-c2ccc(C(=O)O)cc2)s1	n	x	u	x	x
CCOC(=O)c1[nH]c2ccccc2c1NC(=O)C(C)N1CCC2(CC1)OCCO2 (stereo unspecified)	x	x	x	x	n
Cc1ccc(C(c2ccc(C)o2)c2cccc([N+](=O)[O-])c2O)o1	u	n	40µM	n	u
Cc1ccc(NS(=O)(=O)c2cc(C(=O)NCc3cccnc3)ccc2C)cc1	n	n	u	n	n
CN(CCCC(=O)Nc1ccc(OC(F)F)cc1)S(=O)(=O)c1ccc(F)cc1	n	n	45µM	n	n
Cc1nc(=S)n(-c2ccccc2)[nH]1	u	n	14.1µM	n	u

Screening results deposited in PubChem BioAssay by National Center for Advancing Translational Sciences (NCATS).
